Data reported in PubChem BioAssay AID493194 (Broad Institute, 2011).
Results with a measured potency or affinity are listed apart. Records with an inconclusive call do not appear.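 Rule for the calls: active = a valid curve of falling signal whose half-effect concentration is at most ten times the top tested dose; inconclusive = flat curve at 30 to 70% inhibition, or poor fit; inactive = signal rise, flat within 30%, or potency beyond limit.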

What follows are compounds tested against Scavenger receptor class B member 1 (Mus musculus) (UniProt Q61009) (assay: inhibitors of SR-BI mediated HDL lipid uptake, dose response, ldlA[mSR-BI] cells, fluorescence, cherry pick (AID 493194;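 note: CHO cells lacking LDL receptor and overexpressing mouse SR-BI; cellular uptake of fluorescently labeled HDL measured as cell fluorescence; 0% = median of neutral control wells and -100% = median of positive control wells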)). Conditions: CHO ldlA[mSR-BI] DiI-HDL uptake fluorescence, 3 h; series mostly up to 35 µM; activity change, negative = inhibition: at the top concentration.
Chain of Scavenger receptor class B member 1 (Mus musculus) (Q61009 whole entry, looked up): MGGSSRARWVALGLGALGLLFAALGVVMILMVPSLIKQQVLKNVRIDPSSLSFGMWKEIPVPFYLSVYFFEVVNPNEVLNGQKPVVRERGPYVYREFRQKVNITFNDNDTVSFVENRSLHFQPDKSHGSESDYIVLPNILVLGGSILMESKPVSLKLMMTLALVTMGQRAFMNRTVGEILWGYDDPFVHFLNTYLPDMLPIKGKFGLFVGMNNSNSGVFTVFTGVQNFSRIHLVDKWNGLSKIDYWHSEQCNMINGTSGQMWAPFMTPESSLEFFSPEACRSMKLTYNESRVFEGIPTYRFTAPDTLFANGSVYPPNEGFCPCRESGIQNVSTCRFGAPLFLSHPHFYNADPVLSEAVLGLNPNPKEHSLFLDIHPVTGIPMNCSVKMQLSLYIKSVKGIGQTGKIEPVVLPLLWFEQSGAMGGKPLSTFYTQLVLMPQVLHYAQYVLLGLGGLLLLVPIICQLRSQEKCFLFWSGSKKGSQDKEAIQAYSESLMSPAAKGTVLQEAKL

Activity change, negative = inhibition, inactive:
COc1cc2c(C#CCCCO)c(-c3ccsc3)oc(=O)c2cc1OC -6.63%
O=C(Nc1nc(-c2ccccn2)cs1)c1ccc(-c2ccccc2F)o1 10.7%
O=C(Nc1ccccc1)c1ccc2c(c1)CCN2S(=O)(=O)c1ccccc1 -4%
CCn1nc(C)c(CN2CCc3c([nH]c4ccccc34)C2c2ccc(F)c(OC)c2)c1C (stereo not drawn) -40.9%
CC(=O)Nc1cccc(NC(=O)c2ccc3c(c2)CCN3S(=O)(=O)c2ccccc2)c1 -18.7%
Cc1cc(C)cc(NC(=O)c2ccc3c(c2)CCN3S(C)(=O)=O)c1 -12.6%
Cc1c(Nc2nc3ccccc3nc2N2CCN(c3ccccc3)CC2)c(=O)n(-c2ccccc2)n1C -22%
c1ccc(CCNc2nc(-c3ccncc3)nc3ccccc23)cc1 -17.9%
O=C(Cc1cccs1)NCCSc1c(-c2ccc(Cl)cc2)[nH]c2ccccc12 -31.7%
COc1ccc(N2CC(C(=O)N3CCN(S(=O)(=O)c4ccc(F)c(F)c4)CC3)CC2=O)c(OC)c1 (stereo not drawn) 20.3%
N#Cc1ccc(C(=O)N2CCC3CC2c2cc(-c4ccccc4)ccc23)cc1 (stereo not drawn) 16.1%
O=C(Nc1ccc(-c2csc(Nc3cccc(C(F)(F)F)c3)n2)cc1)c1cccc(C(F)(F)F)c1 5.91%
COc1ccc(NC(=O)c2ccc3c(c2)CCN3S(=O)(=O)c2ccccc2)cc1 -8.87%
COc1cccc(-c2nnc(SC(C(=O)c3c[nH]c4ccccc34)c3ccccc3)n2C)c1 (stereo not drawn) -22.5%
CC(C)(C)OC(=O)N1CSC[C@H]1C(=O)NC[C@H](CC(=O)O)c1ccc(Cl)cc1 -4.86%
Cc1ccc(/C=C/C(=O)Nc2sc3c(c2C#N)CCCC3)o1 -15%
CCCCc1nnc(NC(=O)c2ccc(OCc3c(C)noc3C)cc2)s1 -0.944%
CCOC(=O)C(C)(C)Sc1nc2c(cnn2-c2ccc(F)cc2)c(=O)[nH]1 -12.7%
Cc1ccc(NC(=O)c2cc(S(=O)(=O)N3CCOCC3)c(Br)s2)cc1 -29.7%
CCC(C)NC(=O)Cn1cc(S(=O)(=O)N2CCN(c3ccccc3F)CC2)c2ccccc2c1=O (stereo not drawn) 42.3%
COc1ccc(OCC(O)Cn2c(Nc3cccc(C)c3)nc3c2c(=O)n(C)c(=O)n3C)cc1 (stereo not drawn) -47.7%
COc1ccc(S(=O)(=O)N2CCC(C(=O)NN3CCCCC3)CC2)cc1OC 4.12%
CC(C)C(=O)Nc1nc(-c2ccc3c(c2)CCN3C(=O)C2CC2)cs1 62.6%
O=C(Nc1ccc(N2CCOCC2)cc1)c1cccc(S(=O)(=O)N2CCC(Cc3ccccc3)CC2)c1 21.7%
CC(=O)Nc1cc(NC(C)=O)cc(C(=O)OCC(=O)N(c2ccccc2)C2CCS(=O)(=O)C2)c1 (stereo not drawn) 29%
CCc1cc2c(=O)c(-c3ccc4c(c3)OCCO4)coc2cc1OS(C)(=O)=O -7.65%
O=C(CN1CCN(c2ncc(C(F)(F)F)cc2Cl)CC1)NCCNc1ncc(C(F)(F)F)cc1Cl -31.2%
Cc1ccc(F)cc1NC(=O)C1C2CCC(O2)C1C(=O)O (stereo not drawn) 42.3%
CC(C)CN(C(=O)COC(=O)C12CC3CC(CC(O)(C3)C1)C2)C1CCS(=O)(=O)C1 (stereo not drawn) 111%
CC(C)(C)N(Cc1ccccc1)C(=O)COC(=O)CN1C(=O)NC2(CCCC2)C1=O 55.6%
CC1CCCCC1NC(=O)C1CCN(C(=O)c2sccc2-n2cccc2)CC1 (stereo not drawn) 6.93%
CN(C(=O)COC(=O)c1c[nH]c(=O)[nH]c1=O)C1CCCCC1 50.6%
N#Cc1ccc(CN2CCN(C(=O)c3ccc(S(=O)(=O)NCc4ccco4)cc3)CC2)cc1 -45.4%
O=C(NCCn1cc(SCc2ccccc2)c2ccccc21)c1c(F)cccc1F -20%
CN(C(=O)c1ccc2c(c1)CCN2S(C)(=O)=O)c1ccccc1 -0.242%
CC(C)c1cc(CNC(=O)C2CCC(=O)N(CCc3ccc(Cl)cc3)C2)on1 (stereo not drawn) 23.7%
CCOc1ccc(NC(=O)CN2CCN(CC(=O)Nc3ccc(C(=O)OC)cc3)CC2)cc1 -49.9%
Cc1cccc(N2CCN(C(=O)Cn3cccc3C(=O)c3ccccc3)CC2)c1C -20.2%
